# Results: PubChem BioAssay (NCI)
# The panel holds about 83,000 compounds, 20% with a hit somewhere; the sample as a whole holds those more often.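 Single-dose data. Exposure time 48 hours. Values below 10 considered active.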 Unmarked numbers belong to inactive results. Activity calls are given as the source filed them.
# What was measured:
# Experiment in all cases: NCI-60 one-dose screen, 48 h (100 = growth as untreated, 0 = no growth, -100 = all killed)
# Conditions in all cases: 10 µM unless noted
# [1] = system: HCT-15 colon
# [2] = system: HT29 colon
# [3] = system: SNB-75 CNS
# [4] = system: SNB-19 CNS
# [5] = system: U251 CNS
# [6] = system: PC-3 prostate
# [7] = system: SK-MEL-5 melanoma
# [8] = system: UACC-62 melanoma
# [9] = system: LOX IMVI melanoma
# [10] = system: SK-MEL-28 melanoma
SMILES,growth [1],growth [2],growth [3],growth [4],growth [5],growth [6],growth [7],growth [8],growth [9],growth [10]
O=C(/C=C/c1ccccc1Cl)c1cccc(OCCCCOc2cccc(C(=O)/C=C/c3ccccc3Cl)c2)c1,103%,96.9%,86%,100%,90.3%,91.1%,99.5%,85.5%,102%,99.7%
Cc1cc(O)c(=O)cc2c1C[C@H]1CC(C)(C)/C=C/C[C@]3(C)Oc4cc(=O)c(O)cc(C)c4C[C@H]3C[C@H](O)[C@@]1(C)O2,17.3%,7.77% (active),23.5%,4.62% (active),2.67% (active),10.2%,-9.26% (active),-56.5% (active),6.33% (active),5.5% (active)
Fc1ccc(/C=C/[C@@H]2C[C@@H](F)CCO2)cc1,93.7%,99.9%,99.3%,93.8%,111%,43.6%,98%,90.9%,96.9%,92.9%
CCSc1ccnc(N)n1,102%,113%,95.2%,103%,105%,96%,107%,99%,99.9%,114%
CC/C(=C(\c1ccc(Cl)cc1)c1ccc(OCCN2CCCCC2)cc1)c1ccc(O)cc1,2.22% (active),-37.2% (active),40.5%,61.1%,0.575% (active),30.4%,2.53% (active),71%,-91.5% (active),-63.4% (active)
Fc1cc2[nH]ncc2c2c3c(c(-c4cn[nH]c4C(F)(F)F)nc12)CCCC3,4.79% (active),6.14% (active),-26.5% (active),8.83% (active),-0.282% (active),34.6%,-66.3% (active),-4.44% (active),-50.6% (active),0.426% (active)
O=C(NCCCCCCNC(=O)OCc1ccc2c(Cl)cc(Cl)c(O)c2n1)OCc1ccc2c(Cl)cc(Cl)c(O)c2n1,-29.1% (active),-75% (active),-96.2% (active),51.4%,-92.2% (active),-46.2% (active),-95.5% (active),-94.3% (active),-88.7% (active),-89.8% (active)
O=c1oc2c(cc1-c1ccccc1)c(=O)[nH]c1ccccc12,98.2%,96.6%,92.7%,97.4%,93.4%,96.3%,99.4%,95.5%,95.8%,99.7%
O=C1NC(=O)C(c2coc3cc(Br)ccc23)=C1c1c[nH]c2ccccc12,25%,20.6%,-2.44% (active),58%,29.6%,67.2%,80.7%,35.6%,44%,71.5%
COc1cccc(CNc2c3ccccc3nc3ccccc23)c1OC,19.8%,14.4%,68%,35.5%,34.5%,37.6%,55.8%,51.3%,13%,66.1%
C(=C(\C1=NCCN1)n1ccc2ccccc21)/c1ccccc1,99.6%,103%,80.7%,99.9%,94.6%,95.5%,98.3%,93.5%,93.3%,106%
CCOC(=O)c1nnn(Cc2cc(=O)oc3ccc(O)cc23)c1C,103%,103%,93.4%,96%,105%,95.2%,104%,95.9%,99.9%,107%
Clc1ccc(Nc2nnc(CNc3ccccc3)c3ccccc23)cc1,13.4%,0.551% (active),19.6%,25.9%,9.66% (active),7.15% (active),-69.1% (active),8.47% (active),12.1%,14.9%
CC(=O)c1c(Nc2cccc(F)c2)[nH]c2c(Cl)cc(Cl)c(Cl)c2c1=O,8.24% (active),4.86% (active),-9.54% (active),16.6%,3.22% (active),10.3%,-68.7% (active),-18.7% (active),9.99% (active),5.27% (active)
OC1(c2ccccc2)c2ccccc2N(c2ccccc2)c2ccc(Cl)cc21 (stereo not given),-44.2% (active),-77.5% (active),-57.6% (active),-91.6% (active),-87.9% (active),-75.1% (active),-97.6% (active),-92% (active),-93.6% (active),-97.1% (active)
C=C(c1ccc(C(=O)O)c(F)c1)c1cc2c(cc1C)C(C)(C)CCC2(C)C,80.9%,97.9%,74.3%,86.8%,75.4%,72.5%,74%,83.5%,93.9%,89.9%
CCCCNC(=O)c1ccc2c(c1)nc(-c1ccccc1)n2C1CCCCC1,72.5%,50.3%,114%,110%,99%,90.9%,93.7%,87.3%,92.6%,106%
CC1=Nc2cnc(Nc3ccc(N4CCCCC4)cc3)nc2Nc2ccccc21,62.6%,62.5%,86.7%,94.9%,83.8%,19.6%,41.6%,55.2%,75.8%,84.7%
CCCCn1c(NC(C)=O)c(S(=O)(=O)c2ccccc2)c2nc3ccccc3nc21,101%,124%,89.8%,98.7%,103%,96%,100%,97.8%,101%,122%
N#CC1=C(N)Oc2c(sc3c(F)cccc23)C1c1ccc([N+](=O)[O-])cc1 (stereo not given),-54.5% (active),-13.6% (active),-35.3% (active),-27.9% (active),-64.5% (active),-10.4% (active),-95.9% (active),-75.6% (active),-83.1% (active),-44.1% (active)
COC(=O)[C@@]12CC=C(C)[C@]3(C[C@H](c4ccoc4)OC3=O)[C@H]1C=C[C@@H](O)[C@@]2(O)C(=O)OC,108%,84.7%,88.9%,105%,97.9%,95.6%,107%,92.8%,97.5%,105%
CN(C)/C(N)=N/N=C(\c1ccccc1)c1ccccn1,90.5%,110%,101%,106%,96.7%,81.5%,95.5%,105%,93%,113%
COc1ccc(C(=O)Nc2ncc(Cc3ccc(Cl)cc3)s2)cc1,8.72% (active),6.03% (active),20%,23.9%,25.2%,22.7%,-1.16% (active),33.5%,19.8%,52.3%
COc1cc(O)c2c(=O)c3c(CC=C(C)C)cc(OC)c(O)c3oc2c1,29.6%,71.4%,5.63% (active),27.2%,9.71% (active),73.9%,52.9%,17%,40.3%,63%
CC(=O)N1N=C(c2ccc(Nc3nc(Nc4ccc(F)cc4)nc(Nc4ccc(F)cc4)n3)cc2)CC1c1ccc(N(C)C)cc1 (stereo not given),46.9%,50.7%,62.7%,66.2%,49.8%,32.8%,29.3%,57%,52.5%,64.2%
COc1cc(Cc2cc(-c3ccccc3)nn(Cc3ccccc3)c2=O)cc(OC)c1OC,29.1%,32.2%,61%,51.7%,32.9%,22.7%,40.2%,37.7%,43.7%,56.2%
